Screens: PubChem BioAssay, several laboratories
Most compounds without a hit are left out; they make up all but 0.97% or so of the library.
RecA intein inh = Mtb RecA intein splicing inhibition. P9WHJ3. inhibition, % (test concentration not listed). 290,000 tested, 0.75% active. cell-free RecA intein splicing, fluorescence; in the data active means inhibition above about 30%;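 further: 0% = vehicle wells and 100% = reference inhibitor control wells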
Rv3671c protease = Rv3671c (M. tuberculosis) protease inhibition; 320,000 tested, 0.048% active; P9WHR9; AID 2606; inhibition, % at 5.96 µM; in the data active means inhibition above about 38%;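 further: extracellular domain of Rv3671c used as enzyme; 0% = enzyme with DMSO and 100% = no enzyme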
TcdB GH inh = blocks C. difficile toxin B glycohydrolase activity; inhibition, % at 9.99 µM; TcdB glycohydrolase enzymatic assay, plate reader; 350,000 tested, 0.24% active; P18177; in the data active means inhibition above about 10%
Mtb UGM inh = Mtb UDP-galactopyranose mutase inhibition; inhibition, % at 10 µM; purified UGM, fluorescence polarization probe displacement; 320,000 tested, 0.06% active; P9WIQ1; AID 504406; in the data active means inhibition above about 10%, passing the limit was not always enough
FadD28 binding = blocks FadD28 binding to the bisubstrate probe. inhibition, % at 12.5 µM. 360,000 tested, 0.22% active. fluorescence polarization; in the data active means inhibition above about 8.5%, passing the limit was not always enough
Mtb BioA inh = BioA (M. tuberculosis) enzyme inhibition | inhibition, % at 9.99 µM | 360,000 tested, 0.096% active | purified M. tuberculosis BioA enzyme, plate reader; in the data active means inhibition above about 40%
Starred values were filed as active, the others as inactive.

Screening O=C(NN1C(=O)/C(=C/C=C/c2ccco2)SC1=S)c1ccncc1 returned RecA intein inh 1, Rv3671c protease 12, TcdB GH inh -2, Mtb UGM inh 3, FadD28 binding 30* and Mtb BioA inh 0.
Screening c1ccc(-c2nc(N3CCCCCC3)nc(-n3ccnc3)n2)cc1 returned RecA intein inh 46*, Rv3671c protease 0, Mtb UGM inh 1, FadD28 binding -1 and Mtb BioA inh 0.
Screening COc1cccc(C(=O)OCC(=O)NCc2ccc3c(c2)OCO3)c1OC returned Rv3671c protease 0, TcdB GH inh 0, Mtb UGM inh 10*, FadD28 binding -2 and Mtb BioA inh 0.
Screening C[C@H](CO)N1C[C@H](C)[C@H](CN(C)S(=O)(=O)c2cccs2)OCCCC[C@H](C)Oc2ccc(NC(=O)NC3CCCCC3)cc2C1=O returned Mtb BioA inh -5.
COc1ccc(NC(=O)Nc2ccc3c(c2)C(=O)N([C@@H](C)CO)C[C@H](C)[C@@H](CN(C)S(=O)(=O)c2ccc(Cl)cc2)OCCCC[C@H](C)O3)cc1 was read as TcdB GH inh 0 and Mtb BioA inh 0.
`CC1(C)N=C(SCC(=O)Nc2ccc(Cl)cc2)C(c2ccccc2)=N1` gave Rv3671c protease -9, Mtb UGM inh 2, FadD28 binding -2 and Mtb BioA inh 0.
For CC1(C)Cc2c(sc3ncn4c(=S)[nH]nc4c23)CO1 the results were RecA intein inh 3, Rv3671c protease -6, TcdB GH inh 22*, Mtb UGM inh -4 and FadD28 binding -4.
Screening Cc1ccc(S(=O)(=O)N[C@@H](CCCCN)C(=O)CCl)cc1 returned RecA intein inh 50*, Rv3671c protease -2, TcdB GH inh -1, Mtb UGM inh 0, FadD28 binding -2 and Mtb BioA inh -2.
For Cc1[nH]nc2c1C(C(C)C)C(C#N)=C(N)O2 (stereo unspecified) the results were Rv3671c protease -4, Mtb UGM inh 1, FadD28 binding 0 and Mtb BioA inh -5.
For COC(=O)c1sc(-c2cccs2)cc1NC(=O)/C=C/C(=O)O the results were RecA intein inh 42*, Rv3671c protease 5, TcdB GH inh -1, Mtb UGM inh 2, FadD28 binding -5 and Mtb BioA inh -1.
For Cc1ccc(S(=O)(=O)N[C@@H]2C=C[C@H](CC(=O)O)O[C@H]2CO)cc1 the results were TcdB GH inh -6 and Mtb BioA inh -3.
COc1ccc(N2C(=O)C(Cl)=C(NCc3ccccc3)C2=O)cc1 was read as RecA intein inh 36*, Rv3671c protease -11, Mtb UGM inh 3, FadD28 binding -3 and Mtb BioA inh 2.
For CC/C(=C/c1sc2ccc(C)cc2[n+]1CCO)SC the results were RecA intein inh 34*, Rv3671c protease 2, TcdB GH inh 3, Mtb UGM inh 4 and FadD28 binding 1.
For O=C(NN=Cc1cc(Br)c(O)c(Br)c1)c1ccccc1NS(=O)(=O)c1cccs1 the results were Rv3671c protease 6, TcdB GH inh 14*, Mtb UGM inh 1, FadD28 binding inconclusive and Mtb BioA inh 1.
`O=C(NNC(=O)c1ccc([N+](=O)[O-])o1)c1ccccc1` gave RecA intein inh 39*, Rv3671c protease 7, Mtb UGM inh -1 and FadD28 binding -1.
For CCC(=O)N1C[C@H](C)[C@H](OC)CN(C)C(=O)c2ccc(NC(=O)c3cc(C)on3)cc2OC[C@H]1C the results were Mtb BioA inh -2.
For CC(C(=O)OCC(=O)c1c(N)n(C)c(=O)n(C)c1=O)N1C(=O)c2ccccc2C1=O (stereo unspecified) the results were RecA intein inh 0, Rv3671c protease 1, TcdB GH inh 14*, Mtb UGM inh -1, FadD28 binding -3 and Mtb BioA inh 2.
CN(C)c1ccc(/C=C2\C(=O)NC(=O)N(CCc3ccc(F)cc3)C2=O)cc1 was read as RecA intein inh 5, Rv3671c protease -31, TcdB GH inh 0, Mtb UGM inh -1, FadD28 binding 25* and Mtb BioA inh -2.
Screening COC(=O)C[C@@H]1CC[C@H]2[C@H](COc3ccc(NS(=O)(=O)c4ccc(F)cc4)cc3C(=O)N2C)O1 returned Mtb BioA inh 0.
`O=C(NN(c1ccccc1)c1ccccc1)c1ccc([N+](=O)[O-])o1` gave RecA intein inh 2, Rv3671c protease -3, TcdB GH inh 0, Mtb UGM inh -2, FadD28 binding -3 and Mtb BioA inh 0.
